Values joined by “and” are separate entries in the source; they are usually repeats but may differ in a detail not shown here. Equal entries are not always repeated. Results filed as inconclusive are left out. Some structures have more than one record in an assay (separate samples or runs), and their calls can disagree. Active and inactive are the calls of the source. Unless noted, calls come from the whole dose curve; as a rule, active = well fitted curve in the direction sought with a large enough effect; inconclusive = small, poorly fitted or top-dose-only effect, or another doubt; inactive = no such curve, though single readings can be large; an effect the other way counts as inactive or inconclusive.
How the values were obtained:
[1] = target: Atrial natriuretic peptide receptor 2 (Homo sapiens) (UniProt P20594); test: Natriuretic polypeptide receptor (hNpr2) antagonism - Pilot subtype selectivity assay (AID 1347050; calls by dose curve; note: potency is the fitted concentration of half-maximal effect)
Sequence of Atrial natriuretic peptide receptor 2 (Homo sapiens) (P20594 whole entry, looked up): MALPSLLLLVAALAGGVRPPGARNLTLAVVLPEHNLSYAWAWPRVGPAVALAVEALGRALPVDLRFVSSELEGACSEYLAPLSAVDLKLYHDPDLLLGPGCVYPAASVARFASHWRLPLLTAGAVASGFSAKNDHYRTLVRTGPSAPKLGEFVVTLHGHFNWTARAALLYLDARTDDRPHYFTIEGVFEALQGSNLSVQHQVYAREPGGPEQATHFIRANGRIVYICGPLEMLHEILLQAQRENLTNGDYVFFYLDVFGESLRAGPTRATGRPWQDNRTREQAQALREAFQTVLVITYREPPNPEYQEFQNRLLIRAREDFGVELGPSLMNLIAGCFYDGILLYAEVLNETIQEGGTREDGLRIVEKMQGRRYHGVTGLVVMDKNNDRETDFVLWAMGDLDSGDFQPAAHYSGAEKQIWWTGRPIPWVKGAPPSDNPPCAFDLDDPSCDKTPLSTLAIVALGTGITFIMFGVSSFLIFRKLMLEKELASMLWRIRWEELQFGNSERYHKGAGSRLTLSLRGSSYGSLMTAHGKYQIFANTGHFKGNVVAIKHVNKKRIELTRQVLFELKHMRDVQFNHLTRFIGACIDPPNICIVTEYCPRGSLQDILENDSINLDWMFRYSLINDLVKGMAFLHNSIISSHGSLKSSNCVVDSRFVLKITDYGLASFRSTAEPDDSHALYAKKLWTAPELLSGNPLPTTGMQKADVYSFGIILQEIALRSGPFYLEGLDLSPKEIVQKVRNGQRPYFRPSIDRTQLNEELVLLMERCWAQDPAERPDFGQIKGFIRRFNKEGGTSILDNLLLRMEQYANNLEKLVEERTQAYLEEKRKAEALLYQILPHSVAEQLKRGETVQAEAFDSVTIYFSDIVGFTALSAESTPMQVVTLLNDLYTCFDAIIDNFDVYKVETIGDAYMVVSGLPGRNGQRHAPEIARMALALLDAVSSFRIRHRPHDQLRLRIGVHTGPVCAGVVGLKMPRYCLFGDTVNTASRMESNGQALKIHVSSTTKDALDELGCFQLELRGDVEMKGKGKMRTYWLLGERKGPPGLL
Outline: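 Luminescence from a genetically encoded cGMP luciferase biosensor in hNpr2-expressing HEK293 cells is read before and 20 min after adding 1 nM hNppC. Test compounds, in interplate 1:5 titrations, are added 30-50 min ahead of the agonist.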

[2] = NS1 protein of Zika virus - qHTS assay to identify small molecule inhibitors in human HEK 293 cells (AID 1347053); note: nearly all actives have a fitted effect of over 55% in size; note: potency is the fitted concentration of half-maximal effect
Outline: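 Read-out is a two-antibody TR-FRET for ZIKV NS1, normalized between uninfected cells and infected cells. Compound added 1 h before MR766 infection at MOI 0.5; human HEK 293 cells incubated 24 h, 37 C.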

[3] = target: T1, Tyrosine-protein phosphatase non-receptor type substrate 1 (Homo sapiens) + Leukocyte surface antigen CD47 (Homo sapiens) (UniProt P78324+Q08722); test: CD47-SIRPalpha protein protein interaction - LANCE assay qHTS validation (AID 1347057; active = well fitted curve in the direction sought with a large enough effect in the signal ratio, with a control signal flat, not every such curve was filed as active; the % refers to the signal ratio; note: series mostly up to about 38 µM)
T1 sequence (P78324 whole entry, looked up, the tested form may be a part): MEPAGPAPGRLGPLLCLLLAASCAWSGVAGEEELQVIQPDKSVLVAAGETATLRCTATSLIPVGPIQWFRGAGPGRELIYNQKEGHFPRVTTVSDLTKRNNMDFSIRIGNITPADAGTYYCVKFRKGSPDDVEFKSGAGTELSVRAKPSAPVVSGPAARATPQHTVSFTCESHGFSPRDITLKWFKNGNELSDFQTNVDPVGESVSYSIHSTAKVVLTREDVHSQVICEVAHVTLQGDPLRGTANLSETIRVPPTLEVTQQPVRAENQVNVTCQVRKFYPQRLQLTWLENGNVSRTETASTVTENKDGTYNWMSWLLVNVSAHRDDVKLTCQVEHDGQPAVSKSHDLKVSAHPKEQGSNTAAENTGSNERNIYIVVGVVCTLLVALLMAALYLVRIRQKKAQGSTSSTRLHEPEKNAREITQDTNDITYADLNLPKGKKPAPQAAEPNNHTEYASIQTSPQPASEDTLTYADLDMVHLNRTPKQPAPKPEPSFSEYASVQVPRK
T1 sequence (Q08722 whole entry, looked up, the tested form may be a part): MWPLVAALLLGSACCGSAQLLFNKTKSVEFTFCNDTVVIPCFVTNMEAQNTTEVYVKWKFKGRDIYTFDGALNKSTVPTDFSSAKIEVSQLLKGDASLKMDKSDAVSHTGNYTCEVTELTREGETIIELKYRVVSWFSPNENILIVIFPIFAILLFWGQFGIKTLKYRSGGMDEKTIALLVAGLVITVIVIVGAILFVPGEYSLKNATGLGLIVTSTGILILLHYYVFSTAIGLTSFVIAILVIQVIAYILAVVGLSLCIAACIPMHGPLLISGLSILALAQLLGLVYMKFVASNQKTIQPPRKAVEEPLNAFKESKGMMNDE
Outline: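 Inhibition of soluble CD47/SIRPalpha ectodomain association by titrated compounds, measured as 665/615 nm time-resolved FRET ratio after sequential 30 min room-temperature incubations.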

[4] = target: T1, Tyrosine-protein phosphatase non-receptor type substrate 1 (Homo sapiens) + Leukocyte surface antigen CD47 (Homo sapiens); test: CD47-SIRPalpha protein protein interaction - HTRF assay qHTS validation (AID 1347058; active = well fitted curve in the direction sought with a large enough effect in the signal ratio, not every such curve was filed as active; the % refers to the signal ratio; note: series mostly up to about 38 µM)
Outline: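 Soluble extracellular domains (6His-CD47, Avi-tag-biotinylated SIRPalpha) in PBS pH 7.4 with 0.05% IGEPAL CA-630. Compounds were preincubated 30 min at RT with CD47 and anti-His-Eu, then SIRPalpha and SAV-XL665 were added. TR-FRET 665/615 ratio.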

[5] = target: T1, Tyrosine-protein phosphatase non-receptor type substrate 1 (Homo sapiens) + Leukocyte surface antigen CD47 (Homo sapiens); test: CD47-SIRPalpha protein protein interaction - Alpha assay qHTS validation (AID 1347059);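 note: bead proximity luminescence from CD47 binding SIRPalpha after compound preincubation with SIRPalpha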
Outline: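 SIRPalpha-biotin 25 nM + cpd, 30 min RT, dark; add CD47-His 12.5 nM, 30 min; add Ni-NTA/SAV beads 10 ug/mL, 30 min; AlphaScreen. Buffer PBS pH 7.4 + 0.05% IGEPAL CA-630. Non-biotinylated SIRPalpha as control inhibitor.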

[6] = target: Parathyroid hormone/parathyroid hormone-related peptide receptor (Homo sapiens) (UniProt Q03431); test: qHTS for PTHR1 Agonists: Optimization Screen against the NCGC LOPAC library (AID 1347079);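 note: GloSensor cAMP luminescence in HEK-293 GP2 cells expressing human PTHR1 with IBMX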
Sequence of Parathyroid hormone/parathyroid hormone-related peptide receptor (Homo sapiens) (Q03431 whole entry, looked up): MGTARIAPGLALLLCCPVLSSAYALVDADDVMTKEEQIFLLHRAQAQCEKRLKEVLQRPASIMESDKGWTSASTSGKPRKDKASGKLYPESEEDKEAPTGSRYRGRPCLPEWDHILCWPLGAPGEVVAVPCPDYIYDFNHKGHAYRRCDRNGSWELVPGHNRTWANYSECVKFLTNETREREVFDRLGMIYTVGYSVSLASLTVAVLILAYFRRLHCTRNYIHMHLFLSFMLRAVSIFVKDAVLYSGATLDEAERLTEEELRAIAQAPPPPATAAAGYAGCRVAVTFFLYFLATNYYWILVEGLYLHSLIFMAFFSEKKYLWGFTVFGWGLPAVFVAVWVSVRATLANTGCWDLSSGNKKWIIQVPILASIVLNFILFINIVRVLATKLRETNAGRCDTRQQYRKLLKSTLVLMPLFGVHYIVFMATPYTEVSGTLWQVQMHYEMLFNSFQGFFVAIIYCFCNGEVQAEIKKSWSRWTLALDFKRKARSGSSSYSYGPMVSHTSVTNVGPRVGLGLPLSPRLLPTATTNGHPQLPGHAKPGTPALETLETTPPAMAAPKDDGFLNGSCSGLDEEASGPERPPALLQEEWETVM
Outline: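 HEK-293 GP2 cells, PTHR1 + GloSensor cAMP; 3000 cells/well, o/n. Luciferin + IBMX 0.5mM each (stock), 1 hr 37C. Cpd titration, 1 hr 37C. Lum after 15 min RT. Ctrl M-PTH(1-15) top 10uM.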

[7] = qHTS for Inhibitors of the Functional Ribonucleoprotein Complex (vRNP) of Lassa (LASV) Arenavirus: LASV Primary Screen - GLuc reporter signal (AID 1347082; calls by dose curve; tested in HEK293 reporter line; note: nearly all actives have a fitted effect of over 60% in size; note: potency is the fitted concentration of half-maximal effect)
[8] = qHTS for Inhibitors of the Functional Ribonucleoprotein Complex (vRNP) of Lassa (LASV) Arenavirus: Viability assay - alamar blue signal for LASV Primary Screen (AID 1347083; calls by dose curve; tested in HEK293 reporter line; note: nearly all actives have a fitted effect of over 80% in size; note: potency is the fitted concentration of half-maximal effect)
[9] = qHTS for Inhibitors of the Functional Ribonucleoprotein Complex (vRNP) of Lymphocytic Choriomeningitis Arenaviruses (LCMV): Viability assay - alamar blue signal for LCMV Primary Screen (AID 1347085; calls by dose curve; tested in HEK293 reporter line; note: nearly all actives have a fitted effect of over 80% in size; note: potency is the fitted concentration of half-maximal effect)
[10] = target: Nucleoprotein (Lymphocytic choriomeningitis virus (strain Armstrong)) (UniProt P09992); test: qHTS for Inhibitors of the Functional Ribonucleoprotein Complex (vRNP) of Lymphocytic Choriomeningitis Arenaviruses (LCMV): LCMV Primary Screen - GLuc reporter signal (AID 1347086; calls by dose curve; note: nearly all actives have a fitted effect of over 70% in size; note: potency is the fitted concentration of half-maximal effect)
Sequence of Nucleoprotein (Lymphocytic choriomeningitis virus (strain Armstrong)) (P09992 whole entry, looked up): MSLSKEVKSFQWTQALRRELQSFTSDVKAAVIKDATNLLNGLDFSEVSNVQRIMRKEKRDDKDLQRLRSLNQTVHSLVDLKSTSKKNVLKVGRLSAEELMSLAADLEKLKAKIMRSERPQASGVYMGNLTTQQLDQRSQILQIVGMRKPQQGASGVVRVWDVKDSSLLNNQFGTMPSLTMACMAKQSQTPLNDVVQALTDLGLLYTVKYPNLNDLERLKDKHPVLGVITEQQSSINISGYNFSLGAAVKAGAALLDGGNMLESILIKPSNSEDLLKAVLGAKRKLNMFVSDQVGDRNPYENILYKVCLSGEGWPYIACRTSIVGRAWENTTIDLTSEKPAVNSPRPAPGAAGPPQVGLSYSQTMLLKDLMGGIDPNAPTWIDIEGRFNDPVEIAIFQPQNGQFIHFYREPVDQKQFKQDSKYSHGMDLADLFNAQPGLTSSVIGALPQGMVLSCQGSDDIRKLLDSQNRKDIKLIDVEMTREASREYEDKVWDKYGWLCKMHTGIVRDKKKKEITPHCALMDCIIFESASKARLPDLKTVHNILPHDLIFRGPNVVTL

Measured: Potency

NCC(CC(=O)O)c1ccc(Cl)cc1 (stereo not given)
inactive: all assays above

CCCN1CCC[C@@H]2Cc3[nH]ncc3C[C@H]21
inactive: all assays above

NCC1(CC(=O)O)CCCCC1
inactive: all assays above

C[C@H]1O[C@@H](O[C@H]2[C@@H](O)C[C@H](O[C@H]3[C@@H](O)C[C@H](O[C@H]4CC[C@@]5(C)[C@H](CC[C@@H]6[C@@H]5CC[C@]5(C)[C@@H](C7=CC(=O)OC7)CC[C@]65O)C4)O[C@@H]3C)O[C@@H]2C)C[C@H](O)[C@@H]1O
inactive: [2]

CC(CCc1ccccc1)NC(C)C(O)c1ccc(O)cc1 (stereo not given)
inactive: all assays above

O=C1NCN(c2ccccc2)C12CCN(CC1COc3ccccc3O1)CC2 (stereo not given)
inactive: all assays above

COc1ccccc1N1CCNCC1
inactive: all assays above

CNCC(O)c1ccc(O)cc1 (stereo not given)
inactive: all assays above

Cn1c(CCCC(=O)O)nc2cc(N(CCCl)CCCl)ccc21
inactive and 20.9 µM (active): [2]
not listed: [1] | [6]
inactive: all other assays above

O=c1[nH]c2ccccc2n1CCCN1CCC(n2c(=O)[nH]c3cc(Cl)ccc32)CC1
not listed: [1]
inactive: all other assays above

C[C@]12CCC(=O)C(O)=C1CC[C@@H]1[C@@H]2CC[C@]2(C)C(=O)CC[C@@H]12
not listed: [3] | [4] | [5]
inactive: all other assays above

CC(O)(CS(=O)(=O)c1ccc(F)cc1)C(=O)Nc1ccc(C#N)c(C(F)(F)F)c1 (stereo not given)
inactive: all assays above

CC(C)=CCOc1c2occc2cc2ccc(=O)oc12
not listed: [4]
inactive: all other assays above

O=c1[nH]c2ccccc2n1C1CCN(CCCC(c2ccc(F)cc2)c2ccc(F)cc2)CC1
not listed: [7] | [10]
inactive: all other assays above

NCC(O)c1ccc(O)cc1 (stereo not given)
inactive: all assays above

c1ccc(C2CC2)c(OCC2=NCCN2)c1
inactive: all assays above

CCCC(C)(COC(N)=O)COC(=O)NC(C)C (stereo not given)
not listed: [3] | [4] | [5]
inactive: all other assays above

Cc1cccc(C)c1NC(=O)CN1CCCC1=O
inactive: all assays above

CCC1(C2=NCCN2)Cc2ccccc2O1 (stereo not given)
inactive: all assays above

N#CC(C#N)=Cc1ccc(O)c(O)c1
not listed: [4]
inactive: all other assays above

NN=C(N)N
inactive: all assays above

CC[C@@H](CO)NC(=O)[C@@H]1C=C2c3cccc4[nH]cc(c34)C[C@H]2N(C)C1
not listed: [3] | [4] | [5]
inactive: all other assays above

Cc1ccc(S(=O)(=O)N[C@@H](CCCCN)C(=O)CCl)cc1
inactive: all assays above

C=C(C)[C@H]1Cc2c(ccc3c2O[C@@H]2COc4cc(OC)c(OC)cc4[C@@H]2C3=O)O1
active: [1] 0.0826 µM | [7] 1.09 µM | [8] 2.17 µM and 708 nM | [9] 3.85 µM
inactive: [2] | [3] | [4] | [6]

c1ccc2c(c1)OCC(C1=NCCN1)O2 (stereo not given)
inactive: [1] | [3] | [4] | [5] | [6]
active: [7] 14.1 µM

Cc1ncc(CNC(=O)N(CCCl)N=O)c(N)n1
inactive: all assays above

COc1ccc(C(CN(C)C)C2(O)CCCCC2)cc1 (stereo not given)
inactive: [2] | [6] | [7] | [8] | [9] | [10]

CC[C@@H](CO)NC(=O)[C@@H]1C=C2c3cccc4c3c(cn4C)C[C@H]2N(C)C1
not listed: [2] | [3] | [4]
inactive: all other assays above

CN1C[C@H](CNC(=O)OCc2ccccc2)C[C@@H]2c3cccc4c3c(cn4C)C[C@H]21
not listed: [4] | [5]
inactive: all other assays above

CC(=O)[C@H]1CC[C@H]2[C@@H]3CC[C@H]4C[C@](C)(O)CC[C@]4(C)[C@H]3CC[C@]12C
inactive: all assays above

Cc1cccc(C)c1NC1=NCCCS1
inactive: all assays above

CCCN1CCC[C@@H]2Cc3nc(N)ncc3C[C@H]21
inactive: all assays above

COC[C@H]1OC(=O)c2coc3c2[C@@]1(C)C1=C(C3=O)C2CCC(=O)[C@@]2(C)C[C@H]1OC(C)=O (stereo not given in full)
not listed: [9]
inactive: all other assays above

C[C@@H]1O[C@@H](O[C@H]2C[C@@H](O)[C@]3(CO)[C@H]4[C@H](O)C[C@]5(C)[C@@H](C6=CC(=O)OC6)CC[C@]5(O)[C@@H]4CC[C@]3(O)C2)[C@H](O)[C@H](O)[C@H]1O
13.2 nM (active) and inactive: [2]
active: [8] 109 nM and 44.7 nM | [9] 122 nM and 89.1 nM
not listed: [7] | [10]
inactive: all other assays above

CC(=O)[C@H]1CC[C@H]2[C@@H]3CC[C@H]4C[C@H](O)CC[C@]4(C)[C@H]3C(=O)C[C@]12C
inactive: all assays above

CNC(=O)N1N=C(c2ccc(N)cc2)c2cc3c(cc2CC1C)OCO3 (stereo not given)
inactive: [2]

Fc1ccc(C(OCCN2CCN(CCCc3ccccc3)CC2)c2ccc(F)cc2)cc1
active: [7] 34.3 µM | [10] 30.6 µM
inactive: [1] | [3] | [4] | [5] | [6]

Nc1ccncc1
inactive: all assays above

Cc1cc(SCc2sc(-c3ccc(C(F)(F)F)c(F)c3)nc2C)ccc1OCC(=O)O
inactive: [2] | [7] | [8] | [9] | [10]

COc1ccc(C(=O)c2c(C)n(CCN3CCOCC3)c3ccccc23)cc1
inactive: [2] | [7] | [8] | [9] | [10]

Cc1ccc(-c2nc3ccc(C)cn3c2CC(=O)N(C)C)cc1
inactive: [2] | [7] | [8] | [9] | [10]

C#CCN(C)[C@H](C)Cc1ccccc1
inactive: [2] | [7] | [8] | [9] | [10]

CC[N+](CC)(CC)CC
inactive: [2] | [7] | [8] | [9] | [10]

CCN(C(C)=O)c1cccc(-c2ccnc3c(C#N)cnn23)c1
inactive: [2] | [7] | [8] | [9] | [10]

Cc1ccc2c(c1)C1CN(C)CCC1N2 (stereo not given)
inactive: [2] | [7] | [8] | [9] | [10]

CN(C)[C@@H]1C(=O)C(C(N)=O)=C(O)[C@@]2(O)C(=O)C3=C(O)c4c(O)cccc4[C@@](C)(O)[C@H]3C[C@@H]12
inactive: [2] | [7] | [8] | [9] | [10]

CC(C)(C)NCC(O)c1cc(Cl)c(N)c(Cl)c1 (stereo not given)
inactive: [2] | [7] | [8] | [9] | [10]

COC1(CS(=O)c2ccccc2)CCN(CCc2c[nH]c3ccc(F)cc23)CC1 (stereo not given)
inactive: [2] | [7] | [8] | [9] | [10]

Clc1ccc(COC(Cn2ccnc2)c2ccc(Cl)cc2Cl)cc1 (stereo not given)
inactive: [2] | [7] | [8] | [9] | [10]

CC1OC(C)OC(C)O1 (stereo not given)
inactive: [2] | [7] | [8] | [9] | [10]

OCCOc1ccccc1
inactive: [2] | [7] | [8] | [9] | [10]
